# Reference: PubChem BioAssay (EPA / NIEHS)
# The source made the active and inactive calls. Rule for the calls: active = hit-call score of the fitted dose curve at least 0.9, where 1 is the maximum; inactive = score below 0.9.
# Read-out: 3-Hydroxy-3-Methylglutaryl-CoA Synthase 2 (HMGCS2), HMGCS2 (gene 3158)
# Assay: LTEA_HepaRG_HMGCS2: Life Technologies and Expression Analysis (LTEA) Assay for 3-Hydroxy-3-Methylglutaryl-CoA Synthase 2 (HMGCS2) using HepaRG (AID 2283504)
# Settings: mRNA level, 48 h; actives raise or lower the signal
# Experimental: LTEA_HepaRG is a cell based, multiplexed-readout assay that uses HepaRG, a human liver cell line, with measurements taken at 48 hours after chemical dosing on a 96-well plate.LTEA_HepaRG_HMGCS2 is one of 102 assay component(s) measured in the LTEA HepaRG cell culture assay. It is a marker of Steatosis.Data from the assay component LTEA_HepaRG_HMGCS2 was analyzed into 1 endpoint. This assay endpoint, LTEA_HepaRG_HMGCS2, was analyzed with bidirectional fitting relative to DMSO as the negative control and baseline of activity. Using a type of inducible reporter, measures of mRNA induction for gain or loss-of-signal activity can be used to understand regulation of transcription factor activity. To generalize the intended target to other relatable targets, this assay endpoint is annotated to the lyase intended target family, where the subfamily is HMG-CoA synthase.
# A total of 1060 chemcials from the ToxCast library were tested in eight-point concentration-response experiments. Cell culture and cytotoxicity assays were conducted at Thermo Fisher Scientific's Custom Services facility (Madison, WI). A single lot of human HepaRG cells (Thermo Fisher Scientific, Frederick, MD) was used for the cell culture experiments. 96-well format collagen type I coated plates of human HepaRG cells were prepared using established methods. Briefly, cryopreserved HepaRG cells were thawed, plated at a density of approximately 100,000 cells/well in HepaRG Thaw, Plate, and General Purpose media (HPRG770, Thermo Fisher Scientific), and incubated for 48 hours. 0.5% DMSO was selected as vehicle control to balance the requisite need of DMSO in HepaRG cultures to maintain differentiation (for example, baseline metabolism, proportions of hepatocytes vs. cholangiocytes), while enabling further hepatic receptor pathway activation (for example, PXR and CAR) in response to chemical exposure. 48 hours after plating, the culture medium was replaced with HepaRG Serum-Free Incudtion Media. Cells were exposed to each test chemical in duplicate and maintained in CO2 incubators for another 48 hours. Chemical plates were thawed to room temperature and 200x concentrations of treatment groups were prepared. 8-point conentration-reponse curves were made with the highest exposure at 100 uM, followed by half-log dilutions, all in 0.5% DMSO. Each test plate contained variouse controls, induction positive controls (1mM phenobarbital), cytotoxicity positive controls ([…] aflatoxin B1), vehicle controls (0.5% DMSO), and total lysis controls (0.5% DMSO). Cell morphology images were taken using an Essen IncuCyte FLR automated microscope, with six 96-well plates imaged in about 24 minutes. Images were captured and exported and JPEG files. Spent culture media was transfered to black-well plates for the LDH assay, and remaining media was sorted at -80 C for later use. Cells were treated with RLT buffer and frozen until shipped for gene expression analysis. Total RNA was isolated from the cell suspension in 75 uL of Buffer RLT (Qiagen, Germantown, MD 20874) by Quintiles/Expression Analysis (Durham, NC) using a custom isolation procedure. Total RNA from each plate well was transferred to a preamplification plate. Fluidigm's 96.96 Dynamic ArrayTM (Fluidigm, Amsterdam, the Netherlands) technology was used for gene expression analyses by quantitative reverse transcription polymerase chain reaction (qRT-PCR, performed by Quintiles/Expression Analysis, Durham, NC)89. Standard TaqManTM Assays (Applied Biosystems/ThermoFisher Scientific, Foster City, CA) were used to assess the expression of 93 genes selected based on their selectivity and sensitivity to important hepatic receptors known to be modulated by environmental chemicals; importance in human hepatocyte functionality; and hepatotoxicity. […]
SMILES,outcome,AC50
CC(=O)OC[C@H]1O[C@@](COC(C)=O)(O[C@H]2O[C@H](COC(C)=O)[C@@H](OC(C)=O)[C@H](OC(C)=O)[C@H]2OC(C)=O)[C@@H](OC(C)=O)[C@@H]1OC(C)=O,inactive,
CCOCCOCCOCCO,inactive,
CC1=CC(=O)CC(C)(C)C1,inactive,
Cc1c(-c2cccnc2)c2ccccc2n1CCCCC(=O)O,inactive,
COCCOCCOCCOC,inactive,
O=C(O)CC(O)C(=O)O (stereo not given),inactive,
CCCCCCCCCCCCc1ccccc1,inactive,
CC[C@H](C)C(=O)O[C@H]1C[C@@H](C)C=C2C=C[C@H](C)[C@H](CC[C@@H]3C[C@@H](O)CC(=O)O3)[C@H]21,inactive,
CCCC(=O)OCC,inactive,
Nc1cccc(N)c1,inactive,
COc1ccc(-n2nc(C(F)F)cc2-c2ccc(S(C)=O)cc2)cc1 (stereo not given),inactive,
CCOC(=O)c1ccc(C2CCC(NC[C@H](O)COc3ccc(O)c(NS(C)(=O)=O)c3)CC2)cc1 (stereo not given in full),inactive,
Clc1nc(Cl)c(Cl)c(Cl)c1Cl,inactive,
Cc1ccc(S(=O)(=O)O)cc1C,inactive,
CC1(C)C(=O)N(Br)C(=O)N1Br,inactive,
O=P(OC(CCl)CCl)(OC(CCl)CCl)OC(CCl)CCl,,72.8 µM (active)
CC(C)CCCCCCOC(=O)c1ccc(C(=O)OCCCCCCC(C)C)c(C(=O)OCCCCCCC(C)C)c1,inactive,
CC(C)CCO,inactive,
COC(=O)c1c(Cl)c(Cl)c(C(=O)OC)c(Cl)c1Cl,inactive,
Oc1ccc2c(c1)-c1ccccc1C2,inactive,

SMILES,outcome,AC50
Cc1ccc(N)cc1O,inactive,
O=C(O)CCN(C1(C(=O)NO)CCCC1)S(=O)(=O)c1ccc(Oc2ccc(F)cc2)cc1,inactive,
CC(=O)OCCC(C)C,inactive,
Cc1[nH]cnc1C[C@H]1CCc2c(C)c3ccccc3n2C1=O,,23.8 µM (active)
CC(C)CC(C)(O)C#CC(C)(O)CC(C)C (stereo not given),inactive,
CCC(C)(C)C(=O)O[C@H]1C[C@@H](C)C=C2C=C[C@H](C)[C@H](CC[C@@H]3C[C@@H](O)CC(=O)O3)[C@H]21,inactive,
O=C1CCCCCN1,inactive,
CC[C@H]1OC(=O)[C@H](C)[C@@H](O[C@H]2C[C@@](C)(OC)[C@@H](O)[C@H](C)O2)[C@H](C)[C@@H](O[C@@H]2O[C@H](C)C[C@H](N(C)C)[C@H]2O)[C@](C)(O)C[C@@H](C)C(=O)[C@H](C)[C@@H](O)[C@]1(C)O,inactive,
CCCCC(CC)COC(=O)CCCCCCCCC(=O)OCC(CC)CCCC (stereo not given),inactive,
CCCCCCCCO,inactive,
COc1ccc(/C=C/S(=O)(=O)NC(=O)c2ccc(C)cc2Cl)cc1,inactive,
Nc1nc2ncc(CNc3ccc(C(=O)N[C@@H](CCC(=O)O)C(=O)O)cc3)nc2c(=O)[nH]1,inactive,
C1N2CN3CN1CN(C2)C3,inactive,
CC(O)CN(CCN(CC(C)O)CC(C)O)CC(C)O (stereo not given),inactive,
CC(C)=CCC/C(C)=C/CO,inactive,
COC(=O)CC(=O)OC,inactive,
O=C(OC[C@H]1O[C@@H](OC(=O)c2cc(O)c(O)c(OC(=O)c3cc(O)c(O)c(O)c3)c2)[C@H](OC(=O)c2cc(O)c(O)c(OC(=O)c3cc(O)c(O)c(O)c3)c2)[C@@H](OC(=O)c2cc(O)c(O)c(OC(=O)c3cc(O)c(O)c(O)c3)c2)[C@@H]1OC(=O)c1cc(O)c(O)c(OC(=O)c2cc(O)c(O)c(O)c2)c1)c1cc(O)c(O)c(OC(=O)c2cc(O)c(O)c(O)c2)c1,,9.74 µM (active)
CC(C)=CCC/C(C)=C\CO,inactive,
O=C(CCCCCCCCc1cccnc1)N1CCC(C=C(c2ccccc2)c2ccccc2)CC1,,22.9 µM (active)
On1ccccc1=S,inactive,
